Screening results: PubChem, several laboratories
Only some compounds are listed: those with a hit (about 1.6% of all), similar ones and a draw of the others.
PPC-1+TRAIL kill – compounds killing PPC-1 cancer cells with TRAIL present, primary screen, TRAIL potentiator project, ATPLite luminescence, uHTS | 220,000 tested, 0.41% active | PPC-1 cells + TRAIL, ATPLite viability luminescence | cell killing (% activity), % at 4 µM or 5 µM;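 active = cell killing above 50% in the first pass at 4 µM, then a duplicate retest at 5 µM averaging 50% or more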;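 also: plate controls were cells with TRAIL plus DMSO for no effect and medium-only wells lacking cells for full effect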
Platelet DG rel – inhibitors of platelet dense granule secretion, primary screen, cell-based, MLPCN, human platelets; human platelet-rich plasma, SFLLRN dense granule ATP release, luminescence; inhibition, %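 (compounds screened at 7.5 µM in platelet-rich plasma)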; 300,000 tested, 0.22% active; AID 1663, 2009;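 active = mean replicate score, as percent of positive control, at or above 50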
STAT1 blocker – STAT1 signaling inhibitors, primary screen, cell-based, HTS, luciferase reporter; inhibition, % at 5.5 µM; 200,000 tested, 0.35% active; NIH 3T3 STAT1-luciferase reporter, IFN-gamma, luminescence; AID 920, 2007;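 active = inhibition above a set limit, the mean inhibition across all tested compounds plus 3 SD, cut at about 34% in these data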;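 also: 0% = IFN-gamma with DMSO and 100% = IFN-gamma with 300 µM nifuroxazide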
C8 TRAIL sens – viability loss with TRAIL in NB7+C8 cells, primary screen, TRAIL sensitizer project, cell-based, ATPlite luminescence. 360,000 tested, 1% active. inhibition (viability loss, TRAIL sensitization), % at 10 µM;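 active = compounds causing at least 50% loss of cell viability in the single-dose screen, relative to plate controls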
STAT3 inh-1 – IL-6 driven STAT3 reporter inhibitors, primary screen, U3A cells, luciferase, luminescence, MLSCN library; IL-6 STAT3-luciferase reporter; host cell line lacks STAT1; inhibition, % at 5.5 µM; 190,000 tested, 0.89% active;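 active = inhibition above the mean inhibition across all screened compounds plus 3 SD, cut at about 44% in these data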;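 also: 0% = DMSO only wells and 100% = 100 µM nifuroxazide control wells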
STAT3 inh-2 – STAT3 reporter inhibitors, retest of hits, confirmation, U3A cells, luciferase, luminescence; 1,200 tested, 45% active; IL-6 STAT3 luciferase reporter; cell line lacks STAT1; shares compounds with STAT3 inh-1; inhibition, % at 5.7 µM;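 active = inhibition above the hit cutoff computed for the primary STAT3 screen, cut at about 44% in these data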;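 also: 0% = IL-6 plus DMSO and 100% = IL-6 plus nifuroxazide control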
NFkB inh 2 – NF-kB reporter inhibitors in human cells, confirmation, counter-screen for STAT3 inhibitor project, cell-based, HEK293T, luciferase, TNF-alpha stimulus. shares compounds with STAT3 inh-1. TNF-alpha induced. inhibition, % at 5.7 µM. 1,200 tested, 36% active;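 active = inhibition above the mean of solvent-only control wells plus 3 SD, cutoff set per campaign, cut at about 13% in these data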;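 also: 0% = TNF-alpha with DMSO and 100% = TNF-alpha with MG high control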
STAT1 inh 2 – STAT1 reporter inhibitors, IFN-gamma induced, confirmation, counter-screen for STAT3 inhibitor project, cell-based, NIH 3T3, luciferase luminescence; shares compounds with STAT3 inh-1; NIH 3T3 STAT1-luciferase reporter; 1,200 tested, 27% active; inhibition, % at 5.7 µM;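 active = inhibition above the mean plus 3 SD of solvent-only control wells, limit set per screening run, cut at about 16% in these data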;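 also: 0% = DMSO with IFN-gamma and 100% = nifuroxazide control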
Starred values were filed as active, the others as inactive; . = not tested or not shown; ! = not active in a repeat.

SMILES	PPC-1+TRAIL kill	Platelet DG rel	STAT1 blocker	C8 TRAIL sens	STAT3 inh-1	STAT3 inh-2	NFkB inh 2	STAT1 inh 2
Cc1cc(CNC(=O)c2cccc([N+](=O)[O-])c2C)c2ccccc2n1	20	5	25	20	51*	54*	14*	22*
COc1ccc(Cl)cc1Cn1c(C)c(C(=O)NCc2cccc([N+](=O)[O-])c2)sc1=O	.	.	.	-9	.	.	.	.
O=C(Nc1nnc(-c2ccco2)s1)c1ccccc1	13	-2	-28	29	47*	13	-29	-100
CCN(CC)C(=O)C1CCN(S(=O)(=O)c2ccc3oc4ccccc4c3c2)CC1	10	10	13	12	45*	33	5	11
CNc1ncnc2c1ncn2[C@H]1CN(Cc2ccc(F)cc2)C[C@@H](CO)O1	.	.	.	-14	.	.	.	.
CC1CC(C)(C)Nc2ccc(OC(=O)c3ccco3)cc21 (centres undefined)	12	14	20	34	62*	31	25*	11
COc1cccc(C(=O)OCn2nnc3ccccc3c2=O)c1OC	23	3	.	6	.	.	.	.
CCCCNC(=O)c1nc(-c2cccnc2OC)oc1-c1ccc(Cl)cc1	.	.	.	-6	.	.	.	.
CCN(CC)c1ccc(Nc2nc(N3CCOCC3)c3ccccc3n2)cc1	-9	5	20	37	49*	41	9	15
CC(C)Cn1c(N)c(C(=O)CSc2ccccc2)c(=O)n(C)c1=O	1	-13	1	31	45*	44*	-4	-1
CCN1CCN(c2ccc(NC(=O)CC3OC(=O)c4ccccc43)cc2C)CC1 (centres undefined)	.	.	.	-6	.	.	.	.
Oc1cccc(-c2nc3ccccc3s2)c1	-15	13	-3	48	74*	37	13*	-12
CCN(CC)C(=O)c1ccc(S(=O)(=O)N2CCC(c3nc4ccccc4s3)CC2)cc1	22	-7	22	15	67*	51*	11	18*
COc1ccc(C(=O)C[C@@H]2OC[C@H](C(C)C)N2S(=O)(=O)c2ccc(C)cc2)cc1OC	.	.	.	8	.	.	.	.
CCC(O)C1CCN(C(=O)c2cc(COc3ccc4ncccc4c3)on2)CC1 (centres undefined)	.	5	33	44	84*	84*	29*	27*
CCN(CC)CCCNC(=O)C1c2ccccc2C(=O)N(CCOC)C1c1ccc(F)cc1 (centres undefined)	-7	-2	1	-3	5	.	.	.
COc1ccc(C(=O)Nc2nnc(-c3ccco3)s2)cc1	46	-3	35*	59*	82*	55*	19*	-36
O=C(Nc1ccc(S(=O)(=O)Nc2ccc(F)cc2)cc1)c1ccc(CN2CCOCC2)cc1	25	2	6	28	80*	84*	30*	14
CCOC(=O)c1ccccc1N/C=C/C(=O)c1ccccc1	.	-3	-17	13	5	.	.	.
CCCCNCCS(=O)(=O)NCc1ccc(OC)cc1	.	.	.	-8	.	.	.	.
Cc1nnc(N2C(=O)C(O)=C(C(=O)c3ccco3)C2c2ccc(F)cc2)s1 (centres undefined)	2	-5	1	-3	28	.	.	.
CC1(C(=O)NS(=O)(=O)c2ccc(Cl)cc2)CCN1C(=O)C1(c2ccc(Cl)cc2)CCC1 (centres undefined)	.	.	.	4	.	.	.	.
CCOC(=O)[C@]12CCC=C1N(Cc1cccc3ccccc13)C(=O)[C@H](CC(=O)NCC1CCCCC1)C2	.	.	.	16	.	.	.	.
CCCn1nc(NC(=O)c2ccco2)c2cc3cc(C)ccc3nc21	25	-9	.	3	.	.	.	.
COc1ccccc1NC(=O)c1c(C)nc2ccccc2c1C(=O)O	4	0	.	14	.	.	.	.
SMILES	PPC-1+TRAIL kill	Platelet DG rel	STAT1 blocker	C8 TRAIL sens	STAT3 inh-1	STAT3 inh-2	NFkB inh 2	STAT1 inh 2
COCCNc1nc(NCc2ccc(NC(C)=O)cc2)c2sc(-c3ccccc3)cc2n1	.	.	.	45	.	.	.	.
COc1ccc(-c2csc(NC(=O)c3c(C)noc3C)n2)cc1OC	.	.	.	-3	.	.	.	.
CC(C)(C)Cc1c(-c2cccc(Br)c2)nc2ccc(Br)cn12	.	.	.	-4	.	.	.	.
CC1(C)Oc2ccc(NC(=O)C3COc4ccccc4O3)cc2O1 (centres undefined)	8	7	-22	33	64*	26	-15	-85
O=C(Nc1ccc(N2CCN(C(=O)c3ccc(Cl)cc3)CC2)cc1)c1ccc2c(c1)OCCO2	28	4	13	32	87*	79*	29*	12
CC1(C(=O)NS(=O)(=O)c2cccc(OC(F)F)c2)CCN1C(=O)c1ccco1 (centres undefined)	.	.	.	-6	.	.	.	.
COc1ccc(-[n+]2c(C)cc(/C=C3\Sc4ccccc4N3C)cc2C)cc1	35	-4	28	3	85*	85*	56*	2
O=C(O)c1ccc(Nc2cc(Cl)c3nonc3c2[N+](=O)[O-])cc1	-6	0	-2	-4	5	.	.	.
CCCCNC(=O)C1(C)CCCCN1C(=O)c1ccc2sccc2c1 (centres undefined)	.	.	.	-13	.	.	.	.
COc1ccc(N=CC2=C(O)c3ccccc3C2=O)cc1	7	59*	15	88*	92*	12	25*	-133
Cc1ccc(-n2nnnc2SCn2nnc3ccccc3c2=O)c(C)c1	7	3	21	11	53*	53*	5	15
CCOc1ccc(NC(=O)CN(C)C2=NS(=O)(=O)c3ccccc32)cc1	.	.	.	2	.	.	.	.
C[C@H]1CN([C@@H](C)CO)C(=O)CCCn2nncc2CO[C@@H]1CN(C)C(=O)NC1CCCCC1	.	.	.	-2	.	.	.	.
O=C1C=C(NC2=CC3OC(c4ccccc4)OCC3OC2=O)CCC1 (centres undefined)	25	11	18	-8	51*	36	21*	18*
CCNc1cc2n(c(=O)n1)CCc1cc(OC)c(OC)cc1-2	8	21	-2	-13	-2	.	.	.
CCOc1cc(C(=S)N2CCOCC2)ccc1OS(=O)(=O)c1ccc(NC(C)=O)cc1	26	0	15	-7	58*	45*	13	13
OCC[C@@H]1C[C@H](O)[C@@H](O)[C@@]2(OCCCc3cc(C(F)(F)F)ccc32)O1	.	.	.	4	.	.	.	.
COc1ccc(-n2c(C)nc3c(cnn3-c3ccc(Cl)cc3)c2=O)cc1	-10	-3	13	11	52*	42	9	8
COc1ccc(N(C(=O)CCl)C(C(=O)NCCc2ccccc2)c2cccs2)cc1Cl (centres undefined)	89*	-1	19	95*	91*	104*	2	20*
